# Laboratory results taken from PubChem BioAssay AID434970 (Sanford-Burnham Center for Chemical Genomics, 2010).
# Out of some 11,000 compounds screened, about 310 (2.8%) were called active. Rule as the data show it: active = activity change below about -85%; inactive = the rest. The sample as a whole holds a higher share of actives than the screen did.
# System: intestinal alkaline phosphatase [Mus musculus]
# Assay: activators of mouse IAP, confirmation, biochemical, luminescence, single concentration (AID 434970)
# Conditions: purified mouse IAP, CDP-Star luminescence, 30 min, at 10 µM; activation factor: measured here: IAP activation factor, stronger effect = higher value; activity change, negative = activation: stronger effect = lower value
SMILES,activation factor,"activity change, negative = activation"
Cc1csc(C(=O)O)c1-n1cccc1,0.908,9.2% (inactive)
Cc1ccc(S(=O)(=O)N2CCC(C(=O)N[C@@H](C)C(=O)NC3CCCCC3)CC2)cc1,1.09,-8.65% (inactive)
C#CCOCCOCCOCCNc1nc(N2CCN(C(=O)CCCCCCCCCCNC(=O)[C@@H](CCSC)n3cc(CCO)nn3)CC2)nc(N2CCN(C(=O)CCCCCCCCCCNC(=O)[C@H](CCCN=C(N)N)n3cc(C[C@@H](C)CC)nn3)CC2)n1,8.61,-761% (active)
O=C(Nc1nc(-c2cccs2)cs1)c1ccc(Cl)cc1,0.793,20.7% (inactive)
CCN1Cc2cc(OC)ccc2-c2ccccc2S1(=O)=O,1.15,-14.7% (inactive)
CCOC(=O)c1ccc(NC(=O)NC2CC3CCC(C2)N3Cc2nnnn2C(C)(C)C)cc1 (centres undefined),1.46,-45.8% (inactive)
Cc1ccc2oc(-c3ccc(NC(=O)c4ccc5c(c4)OCO5)cc3)nc2c1,0.944,5.6% (inactive)
CCn1ncc(C2=NOC(C(=O)Nc3ccc(C)cc3)C2)c1C (centres undefined),1.07,-7.35% (inactive)
CCNS(=O)(=O)c1ccc(NC(=O)Nc2cccc(C(F)(F)F)c2)cc1,1.77,-76.7% (inactive)
O=C(NCCNS(=O)(=O)c1ccccc1)c1cc(OCC(F)(F)F)ccc1OCC(F)(F)F,1.09,-9.5% (inactive)
C[C@H]1CN([C@@H](C)CO)C(=O)c2cc(NC(=O)NC3CCCCC3)ccc2O[C@H]1CN(C)C(=O)Nc1ccc(C(F)(F)F)cc1,1.58,-58.1% (inactive)
COC(=O)CCN(C(=O)C1C2CC3CC(C2)CC1C3)c1ccccn1 (centres undefined),0.948,5.2% (inactive)
C=C(C)c1cccc(C(C)(C)NC(=O)Nc2ccc(C(N)=O)cc2)c1,2.18,-118% (active)
Cc1nn(C)c(C)c1NC(=O)Nc1ccc(Cl)c(Cl)c1,1.62,-62.2% (inactive)
COc1ccc(NC(=O)C2CCN(c3nnnn3-c3ccccc3)CC2)cc1,0.976,2.45% (inactive)
Cc1ccccc1NC(=S)NC(NC(=O)c1ccccc1C)C(Cl)(Cl)Cl (centres undefined),2.07,-107% (active)
COC(=O)c1c(NC(=O)Nc2ccc(Cl)cc2)sc(C)c1C,0.99,1% (inactive)
